The source of these data is the supplement of paper PMC9177965.

Structures are written as SMILES. Several values for one entry are separate records, joined by “and”; a condition that tells them apart may be missing. Identical values can stand only once.

One experiment has as its system HT29 RNF43 G659fs (RNF43 659mut, CRISPR-edited). Put plainly: cell viability activity relative to DMSO (negative = inhibition); higher = more viable cells (less growth inhibition). Conditions: 5 µM; 96 h. As to the method: (§1)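 Broad Repurposing Library primary screen at a single dose of 5 uM. HT29 sg-Ctrl and HT29 RNF43 G659fs CRISPR-edited isogenic cells were seeded at 2500 cells/well in 384-well plates in duplicate and treated for 96 h. Viability was read by CellTiter-Glo and reported as % activity relative to DMSO, with MG132 as the positive control (negative = growth inhibition).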
On to `COC(=O)c1ccc2c(C(=Nc3ccc(N(C)C(=O)CN4CCN(C)CC4)cc3)c3ccccc3)c(O)[nH]c2c1`, for which the cell viability activity was -73.8%.
For `C=C1CC[C@@H]2[C@](C)(CO)[C@H](O)CC[C@@]2(C)[C@@H]1C/C=C1/C(=O)OC[C@H]1O`, the cell viability activity is -27.5%.
For the molecule `CC(C)(O)C(=O)N1CCN(c2ccc(C(F)(F)F)c(C3=C(c4c[nH]c5ccccc45)C(=O)NC3=O)c2)CC1`, the cell viability activity was -43.1%.
In the case of `CC(C)(C)c1ccc(S(=O)(=O)/C=C/C#N)cc1`, the cell viability activity was -80.4%.
On the same count and under the same terms, under `COC[C@H](C)NC1CCC(Nc2cc(-c3cccc(NCC4(C#N)CCOCC4)n3)c(Cl)cn2)CC1` (some centres undefined) stands -67.4%; under `CC1=NN(c2ccc(C(=O)O)cc2)C(=O)/C1=C\c1ccc(-c2cc(C)c(C)cc2[N+](=O)[O-])o1`, -62.3%; under `CC(C)C[C@H](NC(=O)[C@H](Cc1ccccc1)NC(=O)c1cnccn1)B(O)O`, -94.1%.
Take `CC(C)=CCC/C(C)=C/CC/C(C)=C/CSc1ccccc1C(N)=O`: the cell viability activity was -26.6%.
Take `C=CC(=O)Nc1cccc(Oc2nc(Nc3ccc(N4CCN(C)CC4)cc3)ncc2Cl)c1`: the cell viability activity was -46.3%.
Take `O=C(NC[C@H](O)CO)c1ccncc1Nc1ccc(I)cc1F`: the cell viability activity was -83.4%.
The same measure, in the same setting: under `O=C(Nc1cc(C(F)(F)F)cc(C(F)(F)F)c1)c1cc(Cl)ccc1O` stands -94.4%; under `C#C[C@]1(O)CC[C@H]2[C@@H]3CCC4=C(CCC(=O)C4)[C@H]3CC[C@@]21C`, -62.8%.
As to `Cn1ncc(Cl)c1-c1cc(C(=O)N[C@H](CN)Cc2ccc(F)c(F)c2)oc1Cl`, the cell viability activity was -70.4%.
With `O=C(c1ccc(-c2ccc(Cl)cc2)o1)N(Cc1ccccn1)c1ccc(N2CCNCC2)cc1`, the cell viability activity was -45.7%.
As for `CC(=O)c1c(C)c2cnc(Nc3ccc(N4CCNCC4)cn3)nc2n(C2CCCC2)c1=O`, the cell viability activity was -37.2%.
For the molecule `c1ccc(CNc2nc(NCc3ccccc3)c3ccccc3n2)cc1`, the cell viability activity is -22%.
In the case of `CCCCNc1ncc2c(-c3ccc(CN4CCN(C)CC4)cc3)cn([C@H]3CC[C@H](O)CC3)c2n1`, the cell viability activity is -89.4%.
With `c1ccc2c(-c3cnn4cc(-c5ccc(N6CCNCC6)cc5)cnc34)ccnc2c1`, the cell viability activity is -95.2%.
With `COC(=O)Nc1nc2ccc(SC(C)C)cc2[nH]1`, the cell viability activity is -43.7%.
Still for that read-out and setting: under `O=C(NOCCO)c1cc(CN2OCCCC2=O)c(F)c(F)c1Nc1ccc(I)cc1F` stands -76.5%.
The same measure, in the same setting: under `C[C@H]1O[C@@H](O[C@H]2[C@@H](O)C[C@H](O[C@H]3[C@@H](O)C[C@H](O[C@H]4CC[C@@]5(C)[C@H](CC[C@@H]6[C@@H]5C[C@@H](O)[C@]5(C)[C@@H](C7=CC(=O)OC7)CC[C@]65O)C4)O[C@@H]3C)O[C@@H]2C)C[C@H](O)[C@@H]1O` stands -89.3%; under `CN(c1ncccc1CNc1nc(Nc2ccc3c(c2)CC(=O)N3)ncc1C(F)(F)F)S(C)(=O)=O`, -83.7%; under `COC(=O)Nc1ccc(-c2nc(N3CCOCC3)c3cnn(C4CCN(Cc5cccnc5)CC4)c3n2)cc1`, -55.8%.
`CCN(CC)CC1CCN(c2ncc3ncnc(Nc4ccc(F)c(Cl)c4)c3n2)CC1`: the cell viability activity is -37.1%.
Same read-out and setting: under `CO[C@H]1/C=C\C=C(/C)C(=O)NC2=CC(=O)C(NCCN(C)C)=C(C[C@@H](C)C[C@H](OC)[C@H](O)[C@@H](C)/C=C(\C)[C@@H]1OC(N)=O)C2=O` stands -93.9% and -91.4%; under `C[C@@H]1COCCN1c1cc(=O)n2c(n1)N(Cc1cncc(Cl)c1)[C@H](C(F)(F)F)CC2`, -57.9%; under `CO[C@@H](C)Cn1c(=O)n(C)c2cnc3ccc(-c4cncc(C(C)(C)O)c4)cc3c21`, -81.7%.
With `Cc1cc(Nc2nc(N[C@@H](C)c3ncc(F)cn3)ncc2Cl)[nH]n1`, the cell viability activity is -32.8%.
As for `CS[C@H]1SC[C@H]2C(=O)N(C)[C@@H](C(C)C)C(=O)OC[C@@H](NC(=O)c3cnc4ccccc4n3)C(=O)N[C@@H](C)C(=O)N(C)[C@@H]1C(=O)N(C)[C@@H](C(C)C)C(=O)OC[C@@H](NC(=O)c1cnc3ccccc3n1)C(=O)N[C@@H](C)C(=O)N2C`, the cell viability activity is -88%.
For `CCc1nc(C(N)=O)c(Nc2ccc(N3CCC(N4CCN(C)CC4)CC3)c(OC)c2)nc1NC1CCOCC1`, the cell viability activity was -46.8%.
As for `CS(=O)(=O)N1CCc2c(-c3cnc(N)nc3)nc(N3CCOCC3)nc21`, the cell viability activity was -53.1%.
In the case of `NC1(Cc2ccc(Cl)cc2)CCN(c2ncnc3[nH]ccc23)CC1`, the cell viability activity is -39.2%.
For `CC(C)NC[C@@H](C(=O)N1CCN(c2ncnc3c2[C@H](C)C[C@H]3O)CC1)c1ccc(Cl)cc1`, the cell viability activity was -53.6%.
In the case of `COc1ccc2c(O[C@@H]3C[C@H]4C(=O)N[C@]5(C(=O)NS(=O)(=O)C6CC6)C[C@H]5/C=C\CCCCN(C)C(=O)[C@@H]4C3)cc(-c3nc(C(C)C)cs3)nc2c1C`, the cell viability activity was -30%.
For the molecule `COc1ccc(C[C@H](NC(=O)[C@H](C)NC(=O)CN2CCOCC2)C(=O)N[C@@H](Cc2ccccc2)C(=O)[C@@]2(C)CO2)cc1`, the cell viability activity is -95.4%.
On to `O=C(CCCCCCC(=O)Nc1ccccc1)NO`, for which the cell viability activity was -85.7%.
As to `COC[C@H](NC(=O)c1cnc(C)s1)C(=O)N[C@@H](COC)C(=O)N[C@@H](Cc1ccccc1)C(=O)[C@@]1(C)CO1`, the cell viability activity is -95.3%.

A further experiment relates to HT29 sg-Ctrl (RNF43 wildtype). The description is as above. To be noted: 5 µM; 96 h. As for the experimental part:
as §1
On to `COC(=O)c1ccc2c(C(=Nc3ccc(N(C)C(=O)CN4CCN(C)CC4)cc3)c3ccccc3)c(O)[nH]c2c1`, for which the cell viability activity was -34.2%.
As to `C=C1CC[C@@H]2[C@](C)(CO)[C@H](O)CC[C@@]2(C)[C@@H]1C/C=C1/C(=O)OC[C@H]1O`, the cell viability activity was -0.518%.
In the case of `CC(C)(O)C(=O)N1CCN(c2ccc(C(F)(F)F)c(C3=C(c4c[nH]c5ccccc45)C(=O)NC3=O)c2)CC1`, the cell viability activity was -32.7%.
For the molecule `CC(C)(C)c1ccc(S(=O)(=O)/C=C/C#N)cc1`, the cell viability activity was -95.4%.
`COC[C@H](C)NC1CCC(Nc2cc(-c3cccc(NCC4(C#N)CCOCC4)n3)c(Cl)cn2)CC1` (some centres undefined): the cell viability activity is -89.4%.
Still for that read-out and setting: under `CC1=NN(c2ccc(C(=O)O)cc2)C(=O)/C1=C\c1ccc(-c2cc(C)c(C)cc2[N+](=O)[O-])o1` stands -79.6%; under `CC(C)C[C@H](NC(=O)[C@H](Cc1ccccc1)NC(=O)c1cnccn1)B(O)O`, -94.6%; under `CC(C)=CCC/C(C)=C/CC/C(C)=C/CSc1ccccc1C(N)=O`, -6.13%.
On the same count and under the same terms, under `C=CC(=O)Nc1cccc(Oc2nc(Nc3ccc(N4CCN(C)CC4)cc3)ncc2Cl)c1` stands -58%; under `O=C(NC[C@H](O)CO)c1ccncc1Nc1ccc(I)cc1F`, -91.2%.
`O=C(Nc1cc(C(F)(F)F)cc(C(F)(F)F)c1)c1cc(Cl)ccc1O`: the cell viability activity was -90.9%.
Still for that read-out and setting: under `C#C[C@]1(O)CC[C@H]2[C@@H]3CCC4=C(CCC(=O)C4)[C@H]3CC[C@@]21C` stands -59.4%.
For `Cn1ncc(Cl)c1-c1cc(C(=O)N[C@H](CN)Cc2ccc(F)c(F)c2)oc1Cl`, the cell viability activity was -61.1%.
Consider `O=C(c1ccc(-c2ccc(Cl)cc2)o1)N(Cc1ccccn1)c1ccc(N2CCNCC2)cc1`, for which the cell viability activity is -21.3%.
Still for that read-out and setting: as for `CC(=O)c1c(C)c2cnc(Nc3ccc(N4CCNCC4)cn3)nc2n(C2CCCC2)c1=O`, the figure is -48.4%.
`c1ccc(CNc2nc(NCc3ccccc3)c3ccccc3n2)cc1`: the cell viability activity is -41%.
Same read-out and setting: as for `CCCCNc1ncc2c(-c3ccc(CN4CCN(C)CC4)cc3)cn([C@H]3CC[C@H](O)CC3)c2n1`, the figure is -91.1%; as for `c1ccc2c(-c3cnn4cc(-c5ccc(N6CCNCC6)cc5)cnc34)ccnc2c1`, -95.7%; as for `COC(=O)Nc1nc2ccc(SC(C)C)cc2[nH]1`, -5.83%.
With `O=C(NOCCO)c1cc(CN2OCCCC2=O)c(F)c(F)c1Nc1ccc(I)cc1F`, the cell viability activity was -75%.
The same measure, in the same setting: as for `C[C@H]1O[C@@H](O[C@H]2[C@@H](O)C[C@H](O[C@H]3[C@@H](O)C[C@H](O[C@H]4CC[C@@]5(C)[C@H](CC[C@@H]6[C@@H]5C[C@@H](O)[C@]5(C)[C@@H](C7=CC(=O)OC7)CC[C@]65O)C4)O[C@@H]3C)O[C@@H]2C)C[C@H](O)[C@@H]1O`, the figure is -90.8%.
`CN(c1ncccc1CNc1nc(Nc2ccc3c(c2)CC(=O)N3)ncc1C(F)(F)F)S(C)(=O)=O`: the cell viability activity is -83.1%.
Take `COC(=O)Nc1ccc(-c2nc(N3CCOCC3)c3cnn(C4CCN(Cc5cccnc5)CC4)c3n2)cc1`: the cell viability activity was -48.1%.
Same read-out and setting: as for `CCN(CC)CC1CCN(c2ncc3ncnc(Nc4ccc(F)c(Cl)c4)c3n2)CC1`, the figure is -16.4%; as for `CO[C@H]1/C=C\C=C(/C)C(=O)NC2=CC(=O)C(NCCN(C)C)=C(C[C@@H](C)C[C@H](OC)[C@H](O)[C@@H](C)/C=C(\C)[C@@H]1OC(N)=O)C2=O`, -92.1% and -90.4%; as for `C[C@@H]1COCCN1c1cc(=O)n2c(n1)N(Cc1cncc(Cl)c1)[C@H](C(F)(F)F)CC2`, 1.22%.
On to `CO[C@@H](C)Cn1c(=O)n(C)c2cnc3ccc(-c4cncc(C(C)(C)O)c4)cc3c21`, for which the cell viability activity is -78.6%.
Regarding `Cc1cc(Nc2nc(N[C@@H](C)c3ncc(F)cn3)ncc2Cl)[nH]n1`, the cell viability activity is -31.6%.
`CS[C@H]1SC[C@H]2C(=O)N(C)[C@@H](C(C)C)C(=O)OC[C@@H](NC(=O)c3cnc4ccccc4n3)C(=O)N[C@@H](C)C(=O)N(C)[C@@H]1C(=O)N(C)[C@@H](C(C)C)C(=O)OC[C@@H](NC(=O)c1cnc3ccccc3n1)C(=O)N[C@@H](C)C(=O)N2C`: the cell viability activity was -86.6%.
With `CCc1nc(C(N)=O)c(Nc2ccc(N3CCC(N4CCN(C)CC4)CC3)c(OC)c2)nc1NC1CCOCC1`, the cell viability activity was -61.8%.
In the case of `CS(=O)(=O)N1CCc2c(-c3cnc(N)nc3)nc(N3CCOCC3)nc21`, the cell viability activity was -25.2%.
Still for that read-out and setting: as for `NC1(Cc2ccc(Cl)cc2)CCN(c2ncnc3[nH]ccc23)CC1`, the figure is -20.8%.
In the case of `CC(C)NC[C@@H](C(=O)N1CCN(c2ncnc3c2[C@H](C)C[C@H]3O)CC1)c1ccc(Cl)cc1`, the cell viability activity was -35.4%.
On to `COc1ccc2c(O[C@@H]3C[C@H]4C(=O)N[C@]5(C(=O)NS(=O)(=O)C6CC6)C[C@H]5/C=C\CCCCN(C)C(=O)[C@@H]4C3)cc(-c3nc(C(C)C)cs3)nc2c1C`, for which the cell viability activity was -23.2%.
For `COc1ccc(C[C@H](NC(=O)[C@H](C)NC(=O)CN2CCOCC2)C(=O)N[C@@H](Cc2ccccc2)C(=O)[C@@]2(C)CO2)cc1`, the cell viability activity was -94.4%.
Still for that read-out and setting: under `O=C(CCCCCCC(=O)Nc1ccccc1)NO` stands -84.4%; under `COC[C@H](NC(=O)c1cnc(C)s1)C(=O)N[C@@H](COC)C(=O)N[C@@H](Cc1ccccc1)C(=O)[C@@]1(C)CO1`, -93.6%.
